Screening results: PubChem, The Scripps Research Institute Molecular Screening Center
GPR151 activ = activates the human receptor GPR151 | Q8TDV0 | PathHunter beta-arrestin GPR151 cells, luminescence | 650,000 compounds, 1% hits | activation, % at 11.2 µM; in the data active = activation above about 4.9%
FBW7 activator = activators of human E3 ligase FBW7. AlphaScreen FBW7–phospho-cyclin E peptide binding, activator screen. Q969H0. 650,000 compounds, 0.13% hits. normalized activity (activation), % at 26.1 µM; in the data active = normalized activity above about 1.9%;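 also: purified mutant Fbw7 with reduced substrate affinity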
MITF inh = blocks human microphthalmia-associated transcription factor. O75030. AlphaScreen MITF homodimerization, bead proximity signal. inhibition, % at 2.6 µM. 650,000 compounds, 0.91% hits; in the data active = inhibition above about 50%
Target sequence (O75030 whole entry, looked up): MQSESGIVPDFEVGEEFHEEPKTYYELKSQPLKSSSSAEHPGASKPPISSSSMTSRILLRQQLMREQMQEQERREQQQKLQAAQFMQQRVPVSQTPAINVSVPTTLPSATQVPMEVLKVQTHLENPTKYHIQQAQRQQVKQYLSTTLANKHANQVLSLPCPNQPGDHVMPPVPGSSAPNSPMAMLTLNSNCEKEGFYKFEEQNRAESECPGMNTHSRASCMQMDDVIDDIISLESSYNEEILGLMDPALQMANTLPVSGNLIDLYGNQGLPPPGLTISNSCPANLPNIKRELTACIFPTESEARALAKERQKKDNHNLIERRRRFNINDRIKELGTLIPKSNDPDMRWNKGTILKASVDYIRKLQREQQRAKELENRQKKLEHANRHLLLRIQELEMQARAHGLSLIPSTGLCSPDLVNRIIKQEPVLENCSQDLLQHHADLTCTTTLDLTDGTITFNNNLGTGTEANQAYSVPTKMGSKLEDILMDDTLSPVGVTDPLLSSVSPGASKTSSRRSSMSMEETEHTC
TEAD-YAP inh = TEAD-YAP interaction inhibition | HEK-TIYL cells, TEAD-Gal4/YAP UAS-luciferase luminescence | inhibition, % at 9.12 µM | 640,000 compounds, 1.4% hits | AID 1259422; in the data active = inhibition above about 32%
MITF confirm = confirmation of human MITF inhibitors; shares compounds with MITF inh; AlphaScreen MITF homodimerization, biotin/His-MITF beads; inhibition, % at 2.6 µM; 4,700 compounds, 16% hits; AID 1259372;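 active = inhibition above a cutoff derived from the DMSO control wells, cut at about 28% in these data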;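 also: inhibitors lower the bead chemiluminescence by keeping MITF from dimerizing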
AS interf DR = AlphaScreen optical interference, dose response counter-screen; AID 1259373; 480 compounds, 6% hits; IC50, µM; shares compounds with MITF inh; AlphaScreen optical interference counterscreen, cell-free; call rule not given here
AS interf ctr = AlphaScreen optical interference, counter-screen; 4,700 compounds, 7.6% hits; AID 1259376; inhibition, % at 2.6 µM; shares compounds with MITF inh; LysRS AlphaScreen counterscreen, signal interference, triplicate;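 active = inhibition above a cutoff derived from the DMSO control wells, cut at about 30% in these data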
Each line names hits and unclear results; the compound was inactive in the other large screens (follow-up assays come after a bar, where shown); ! = not active in a repeat. Sampled rows, rich in hits. Any-hit rate of the full collection: about 3.4%.

CN=C(NS(=O)(=O)c1ccc(Cl)cc1)N1CC(c2ccccc2)C(c2ccc(Cl)cc2)=N1 (stereo not drawn)	none (no result: FBW7 activator, TEAD-YAP inh)
CCOC(=O)C1C2NC(=S)N(c3ccccc3)C1(C)Oc1cc(OC)ccc12 (stereo not drawn)	MITF inh 53 | MITF confirm 47 | AS interf DR inactive | AS interf ctr inactive
OCCN1CCN(Cc2ccc(Cl)cc2)CC1	MITF inh 67 | MITF confirm inactive | AS interf ctr inactive
COc1ccc(CN2CCN(Cc3cccc(Br)c3)CC2)cc1Br	MITF inh 76 | MITF confirm inactive | AS interf ctr inactive
Nc1cc(C(=O)NCCC2=CCCCC2)ccc1N1CC2CC(C1)c1cccc(=O)n1C2 (stereo not drawn)	none
CCOC(=O)C1C2NC(=S)N(CC)C1(C)Oc1ccc(Br)cc12 (stereo not drawn)	MITF inh 53 | MITF confirm 31 | AS interf DR inactive | AS interf ctr inactive
COc1ccccc1CN1CCN(Cc2ccc(SC)cc2)CC1	MITF inh 81 | MITF confirm inactive | AS interf ctr inactive
CCN1CCN(Cc2ccc(Cl)cc2)CC1	none
COc1ccc(CN2CCN(Cc3ccc(OC)cc3)CC2)cc1	none
OCCN1CCN(Cc2cccc(Cl)c2Cl)CC1	MITF inh 65 | MITF confirm inactive | AS interf ctr inactive
Cn1cccc1/C=C1/C(=O)NC(=S)N(c2ccc(Cl)cc2)C1=O	none
O=C(COc1ccc(Br)cc1)N1CCN(Cc2ccncc2)CC1	MITF inh 100 | MITF confirm inactive | AS interf ctr inactive
COc1cccc(CN2CCN(Cc3cccc(Br)c3)CC2)c1	MITF inh 63 | MITF confirm inactive | AS interf ctr inactive
COc1cccc(CN2CCN(Cc3ccc(Br)cc3)CC2)c1	MITF inh 70 | MITF confirm inactive | AS interf ctr inactive
COc1ccc(CN2CCN(Cc3ccccc3OC)CC2)cc1	MITF inh 77 | MITF confirm 31 | AS interf DR inactive | AS interf ctr inactive
CN1C(=O)NC(=O)/C(=C/c2ccc(I)o2)C1=O	MITF inh 63.0
CCN1CCN(Cc2ccc(OC)c(C)c2C)CC1	MITF inh 53 | MITF confirm inactive | AS interf ctr inactive
COc1ccc(C2(CN)CCOCC2)cc1	none
CCOc1cc(CN2CCN(CC)CC2)ccc1O	MITF inh 57 | MITF confirm inactive | AS interf ctr inactive
CCOC(=O)C1=C(N)Oc2cc(C)[nH]c(=O)c2C12C(=O)N(Cc1cccc(C)c1)c1ccccc12 (stereo not drawn)	none
COc1ccc(CN2CCN(C(=O)Cc3ccccc3)CC2)cc1Br	MITF inh 53 | MITF confirm inactive | AS interf ctr inactive
Cc1cc(C)[n+]2c3c(sc2n1)CCCC3	none
CN1CCCC1c1ccc(N)nc1 (stereo not drawn)	none
COc1ccc(CN2CCN(Cc3cccc(Cl)c3)CC2)cc1Br	MITF inh 68 | MITF confirm 39 | AS interf DR inactive | AS interf ctr inactive
COc1ccc(N2CCN(Cc3cccc(OC)c3)CC2)cc1	none
Cc1ccc(CN2CCN(Cc3ccc4c(c3)OCO4)CC2)cc1	none
Cc1ccc(-n2c(/C=C/c3cc(Br)cs3)nc3ccccc3c2=O)cc1	none
Cc1nn(-c2ccccc2)c2c1P(=S)(N1CCN(C)CC1)OC(c1ccccc1)=N2 (stereo not drawn)	none
Oc1ccc2c3c1O[C@H]1c4[nH]c5ccccc5c4C[C@@]4(O)C(C2)N(CC2CC2)CCC314 (stereo partly drawn)	none
Cc1nc(C)n(-c2ccc(Nc3cc(-c4cn[nH]c4)ccn3)cc2)n1 (tested in a mixture with another compound)	none
COc1ccc(CN2CCN(Cc3cccc(OC)c3)CC2)cc1	MITF inh 63 | MITF confirm inactive | AS interf ctr inactive
C=C(C)[C@@H]1CCC(C)=C[C@H]1c1c(OC)cc(C)cc1OC	none (no result: FBW7 activator, TEAD-YAP inh)
COc1cc(/C=C2\C(=O)NC(=O)N(c3ccc([N+](=O)[O-])cc3)C2=O)ccc1OCC(=O)O	none
COc1ccccc1CN1CCN(Cc2ccccc2C)CC1	MITF inh 78 | MITF confirm inactive | AS interf ctr inactive
Cc1ccc2c(c1)C1CN(C)CCC1N2C(=O)CCCCCN1C(=O)c2ccccc2C1=O (stereo not drawn)	none
COc1ccc(OCC(=O)N2CCN(Cc3cccc(Br)c3)CC2)cc1	MITF inh 64 | MITF confirm inactive | AS interf ctr inactive
CCC(C)N1CCN(Cc2ccc(OC)c(OC)c2)CC1 (stereo not drawn)	MITF inh 64 | MITF confirm inactive | AS interf ctr inactive
COc1ccc2ccccc2c1CN1CCN(C(=O)Cc2ccccc2)CC1	MITF inh 55 | MITF confirm inactive | AS interf ctr inactive
CCOc1ccc(CN2CCN(Cc3cccc(Cl)c3)CC2)cc1	MITF inh 67 | MITF confirm inactive | AS interf ctr inactive
CCOc1ccc(CN2CCN(Cc3ccc(F)cc3)CC2)cc1	MITF inh 61 | MITF confirm inactive | AS interf ctr inactive
COc1ccccc1CN1CCN(Cc2ccccc2Br)CC1	MITF inh 71 | MITF confirm inactive | AS interf ctr inactive
CCCCN(C(=O)/C=C/c1ccccc1)C1=CC2CCC(C1)N2C (stereo not drawn)	none
COc1cccc(CN2CCN(Cc3ccc(C)cc3)CC2)c1	MITF inh 77 | MITF confirm inactive | AS interf ctr inactive
CCOC(=O)C1C2NC(=S)N(c3cccc(C)c3)C1(C)Oc1ccc(OC)cc12 (stereo not drawn)	MITF inh 59 | MITF confirm 50 | AS interf ctr 35
Cc1ccc(C)c(NC(=S)N2CC3CC(C2)c2cccc(=O)n2C3)c1 (stereo not drawn)	none
Cc1[nH]c2ccccc2c1CCN	FBW7 activator 2.1
CCC1(C(=O)c2ccc(Cl)cc2)C2c3cc(Br)ccc3OC(=O)C21C(=O)OC (stereo not drawn)	none
CCN1CCN(Cc2c(C)noc2C)CC1	MITF inh 83 | MITF confirm inactive | AS interf ctr inactive
CCN1CCN(Cc2ccccc2OC)CC1	none
COc1ccc(CN2CCN(Cc3ccccc3Cl)CC2)cc1Br	MITF inh 78 | MITF confirm inactive | AS interf ctr inactive
CCC(C)N1CCN(Cc2ccc(OC)cc2)CC1 (stereo not drawn)	MITF inh 69 | MITF confirm inactive | AS interf ctr inactive
COc1cc(Br)c(CN2CCN(C)CC2)cc1OC	none
Cc1[nH]c2ccc(Cl)cc2c1CCN	none
N#CC1=C(N)Oc2c(c(=O)oc3ccccc23)C1c1ccc(F)cc1Br (stereo not drawn)	none
COc1cc(CN2CCN(C(C)C)CC2)cc(OC)c1O	MITF inh 71 | MITF confirm inactive | AS interf ctr inactive
COc1ccc(N2CCN(CCC#N)CC2)cc1	MITF inh 57.3
Cc1ccc(-c2nc(CSCC(=O)N3CCC4(CC3)OCCO4)c(C)o2)cc1	TEAD-YAP inh 49.9
Cc1ccc(-c2nc(C(=O)N3CCC4(CC3)OCCO4)c3n2CCCCC3)cc1	none
CCc1ccc(CN2CCN(Cc3cccc(C)c3)CC2)cc1	none
COc1cccc(CN2CCN(c3cccc(Cl)c3)CC2)c1O	none
